Calls of active or inactive are those of the source. Calls come from the whole dose curve; as a rule, active = well fitted curve in the direction sought with a large enough effect; inactive = flat fitted curve, though single readings scatter.
Test: Quantitative high throughput screen for delayed death inhibitors of the malarial parasite plastid: Hit Validation with 3D7 at 96 hr using Flow Cytometry
Conditions: P. falciparum 3D7 in erythrocytes, SYBR/MitoTracker flow cytometry
Source text: The goal of this screen is to discover new antimalarial compounds that act by inhibiting the development of the apicoplast organelle in the malarial parasite Plasmodium falciparum. Some antibiotics, such as azithromycin and tetracycline, are known to interfere with the apicoplast translational machinery, and have a potent antimalarial effect. […] We developed a cell-based quantitative high throughput screen that leverages this "delayed death" phenotype to enrich for compounds that target the apicoplast. To detect small molecules that cause the delayed death phenotype, erythrocytes infected with firefly luciferase-expressing parasites were incubated with compounds for either one or two generations, corresponding to 48 and 96 hours, respectively. Growth inhibition was detected by a decrease in luciferase activity. Compounds that inhibited parasite growth in the second generation at least five-fold more potently than in the first generation were defined as delayed death inducing. These compounds were selected for confirmatory screening using a flow cytometry based assay. This hit validation assay used the 3D7 cell line and measured at 96 hours. NIH Molecular Libraries Probe Production Network [MLPCN] NIH Chemical Genomics Center [NCGC] MLPCN Grant: R21 NS059500 Assay Provider: David Fidock and Eric Ekland, Columbia University
Test compounds were diluted in 20 microliters of complete media (RPMI 1640 with 0.5% w/v Albumax (GIBCO), 24 mM sodium bicarbonate (Sigma) and 10 ug/mL gentamycin (Gibco)) in clear 384-well plates (Greiner). All liquid handling was conducted using a Bio Tek Precision 2000 pipetting system. Twenty microliters of infected erythrocytes, 0.2% parasitemia (for 48 hour time points) or 0.1% parasitemia (for 96 hour time points) were added to the compound dilutions (1% hematocrit, final concentration; 40 microliters, total culture volume). The assay plates were incubated for 48 hours, or 96 hours, at 37 masculine C in a humidified chamber (Billups- Rothenberg, Del Mar, CA, USA), gassed with 5%CO2/5%O2/ 90%N2. After two generations (96hours), 5 microliters of culture were harvested and transferred to a second 384 well plate for fluorescent staining. Samples were stained with 30 microliters of 2 x SYBR Green I (Invitrogen) and 150nM MitoTracker Deep Red (Invitrogen) diluted in 0.9% NaCl, 0.2% dextrose (Baxter) supplemented with 2.5% Fetal Calf Serum (Gibco) (saline/FCS). Mature erythrocytes lack nuclei and mitochondria, therefore only parasitized erythrocytes retain the SYBR Green I and MitoTracker Deep Red. After 30 minutes at 37 masculine C, the stained cells were diluted in an additional 60 microliters of saline/FCS. The samples were harvested directly from the 384 well plate using a Hypercyt High Capacity Flow Platform (Intellicyt) paired with a C6 Flow Cytometer (Accuri). The flow cytometry files were analyzed using FlowJo software (FlowJo).

Structure (SMILES) | Potency
Cc1ccc(S(=O)(=O)Nc2ccc(C(=O)Nc3ccncc3)cc2)cc1 | 13.9 µM (active)
O=C(CNC(=O)C1CCCCC1)OC(C(=O)c1ccccc1)c1ccccc1 (configuration not stated) | 31.7 µM (active)

— PubChem BioAssay AID624335 (National Center for Advancing Translational Sciences (NCATS), 2012)
